{"source": "PubChem BioAssay AID1345085", "about": "(National Center for Advancing Translational Sciences (NCATS), 2018)", "test_system": "SW626", "assay": "Confirmatory qHTS for gynecologic anti-cancer compounds from libraries of approved drugs and bioactive compounds; also: nearly all actives have a fitted effect of over 55% in size", "details": "gynecologic cancer cell panel viability, ATPlite luminescence, 48 h; series mostly up to 57.6 µM", "method_in_brief": "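Cells (1,000/well) were plated, left 16 h at 37 C/5% CO2, then given compound at 11 concentrations (1:3) from 57.5 uM to 0.977 nM for 48 h. ATPlite luminescence after 15 min at room temperature gave IC50 values.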", "note": "Inconclusive results are not listed. The source made the active and inactive calls. Calls follow the shape of the dose curve; as a rule, active = well fitted cell-killing curve with a large enough effect; inconclusive = small, poorly fitted or top-dose-only effect, or effect the other way; inactive = no such curve, though single readings can be large or run the other way. Potency is read from the fitted curve at half-maximal effect."}
{"smiles": "COc1ccc2c(c1)c(CC(=O)O)c(C)n2C(=O)c1ccc(Cl)cc1", "values": [{"measurement": "Potency", "result": "inactive"}]}
{"smiles": "CN(C)C/C=C/C(=O)Nc1cc2c(Nc3ccc(F)c(Cl)c3)ncnc2cc1OC1CCOC1", "note": "(centres undefined)", "values": [{"measurement": "Potency", "result": "27.3 µM (active)"}]}
{"smiles": "Cc1ccc(C(=O)Nc2ccc(CN3CCN(C)CC3)c(C(F)(F)F)c2)cc1C#Cc1cnc2[nH]ncc2c1", "values": [{"measurement": "Potency", "result": "1.72 µM (active)"}]}
{"smiles": "C[C@]12CCC(=O)C=C1CC[C@@H]1[C@@H]2[C@@H](O)C[C@@]2(C)[C@H]1CC[C@]2(O)C(=O)CO", "values": [{"measurement": "Potency", "result": "inactive"}]}
{"smiles": "CN(C)/N=N/c1nc[nH]c1C(N)=O", "values": [{"measurement": "Potency", "result": "inactive"}]}
{"smiles": "Cc1cc(SCc2sc(-c3ccc(C(F)(F)F)cc3)nc2C)ccc1OCC(=O)O", "values": [{"measurement": "Potency", "result": "inactive"}]}
{"smiles": "Cc1[nH]c2ccccc2c1CCNCc1ccc(/C=C/C(=O)NO)cc1", "values": [{"measurement": "Potency", "result": "0.0968 µM (active)"}]}
{"smiles": "CCC1C(=O)N(C)c2cnc(Nc3ccc(C(=O)NC4CCC(N5CCN(CC6CC6)CC5)CC4)cc3OC)nc2N1C(C)C", "note": "(centres undefined)", "values": [{"measurement": "Potency", "result": "7.69 µM (active)"}]}
{"smiles": "O=C(CCCCCCC(=O)Nc1ccccc1)NO", "values": [{"measurement": "Potency", "result": "2.17 µM (active)"}]}
{"smiles": "O=C(/C=C/c1cccc(S(=O)(=O)Nc2ccccc2)c1)NO", "values": [{"measurement": "Potency", "result": "1.33 µM (active)"}]}
{"smiles": "CCN(CC)CCCC(C)Nc1c2ccc(Cl)cc2nc2ccc(OC)cc12", "note": "(centres undefined)", "values": [{"measurement": "Potency", "result": "27.3 µM (active)"}]}
{"smiles": "CCN(CC)CCNC(=O)c1c(C)[nH]c(/C=C2\\C(=O)Nc3ccc(F)cc32)c1C", "values": [{"measurement": "Potency", "result": "22.4 µM (active)"}]}
{"smiles": "Cc1ccc(C(=O)N(CCCN)C(c2oc3cc(Cl)ccc3c(=O)c2Cc2ccccc2)C(C)C)cc1", "note": "(centres undefined)", "values": [{"measurement": "Potency", "result": "24.3 µM (active)"}]}
{"smiles": "COc1ccc(OC)c(-c2nnc3ccc(-c4ccc(OC)c(O[C@@H]5CCOC5)c4)nn23)c1", "values": [{"measurement": "Potency", "result": "8.63 µM (active)"}]}
